Measurements: PubChem BioAssay (NCATS)
Where “and” joins values, the source holds several entries; their conditions need not be identical. Equal values may be shown once. Records with an inconclusive call do not appear. Unmarked numbers belong to inactive results. Calls of active or inactive are those of the source. The call rests on the fitted dose curve; in most records, active means well fitted curve in the direction sought with a large enough effect; inconclusive means small, poorly fitted or top-dose-only effect, or another doubt; inactive means no such curve, though single readings can be large; an effect the other way counts as inactive or inconclusive.

Experiments:
[1] = target: Cellular tumor antigen p53 (Homo sapiens) (UniProt P04637); assay: Primary qHTS for small molecule compounds that upregulate eGFP-tagged delta133p53alpha (in N-terminal) cells. (AID 2060322); settings: NCI-H358 eGFP-delta133p53alpha fluorescence, 24 h; activation: active compounds read high; further: nearly all actives have a fitted effect of over 75% in size;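 on activation: series mostly up to about 56 µM; 0% = DMSO vehicle and 100% = reference activator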
Cellular tumor antigen p53 (Homo sapiens), sequence (P04637 whole entry, looked up): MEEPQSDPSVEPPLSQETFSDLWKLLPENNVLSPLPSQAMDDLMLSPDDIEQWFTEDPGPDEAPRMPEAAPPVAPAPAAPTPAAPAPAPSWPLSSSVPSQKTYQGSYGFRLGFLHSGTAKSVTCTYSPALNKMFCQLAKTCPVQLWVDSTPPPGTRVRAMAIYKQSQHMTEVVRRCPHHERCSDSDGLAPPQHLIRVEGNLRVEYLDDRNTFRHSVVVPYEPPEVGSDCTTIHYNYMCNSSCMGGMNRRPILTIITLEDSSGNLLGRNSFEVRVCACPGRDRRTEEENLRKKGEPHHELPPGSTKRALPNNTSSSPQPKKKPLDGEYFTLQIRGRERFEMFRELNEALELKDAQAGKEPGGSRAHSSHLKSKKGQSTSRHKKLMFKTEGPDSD
How it was run: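 NCI-H358 cells pre-induced 24 h with 10 ng/ml doxycycline to express N-terminal eGFP-delta133p53alpha, then dosed 24 h at 37C without doxycycline; fixed, Hoechst-stained, GFP intensity by laser scanning cytometry, normalized to DMSO (0%) and 57.5 uM 5-azacytidine (100%).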

[2] = BET inhibitor-based combinations targeting novel dependencies in MECOM-rearranged (r) AML: OCI-AML3 cell line (AID 2202232); settings: Potency: OCI-AML3 viability; further: nearly all actives have a fitted effect of over 35% in size
How it was run: (§1)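 A 48 hr incubation preceded viability reading by CellTiter-Glo, with 15 min room-temperature development. Dose series had 11 points; normalization used DMSO and empty wells; AUC was computed and mean-centered per line as Z-AUC.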

[3] = BET inhibitor-based combinations targeting novel dependencies in MECOM-rearranged (r) AML: MV-4-11 cell line (AID 2202233); further: nearly all actives have a fitted effect of over 45% in size
How it was run: (§2)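 Each compound is tested in an 11-point concentration series against 500 seeded cells/well for 48 hr. The luminescent viability signal is normalized to DMSO and blank wells, then reduced to AUC and a cell-line-centred Z-AUC.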

[4] = BET inhibitor-based combinations targeting novel dependencies in MECOM-rearranged (r) AML: HNT-34 cell line (AID 2202234); further: nearly all actives have a fitted effect of over 35% in size
How it was run: as §2

[5] = BET inhibitor-based combinations targeting novel dependencies in MECOM-rearranged (r) AML: UCSD-AML1 cell line (AID 2202235); further: nearly all actives have a fitted effect of over 40% in size
How it was run: as §2

[6] = BET inhibitor-based combinations targeting novel dependencies in MECOM-rearranged (r) AML: AML-194 cell line (AID 2202237; further: nearly all actives have a fitted effect of over 40% in size)
How it was run: as §1

[7] = BET inhibitor-based combinations targeting novel dependencies in MECOM-rearranged (r) AML: AML-191 cell line (AID 2202236; further: nearly all actives have a fitted effect of over 35% in size)
How it was run: as §1
Potency means the concentration at half of the fitted maximal effect.

Compound | activation [1] | Potency [2] | Potency [3] | Potency [4] | Potency [5] | Potency [6] | Potency [7] | Potency [1]
C[C@H](NC(=O)[C@@H](O)c1cc(F)cc(F)c1)C(=O)N[C@@H]1C(=O)N(C)c2ccccc2-c2ccccc21 | 10.4% | inactive | inactive | inactive | inactive | inactive |  | 
OC1CCC(Nc2ncc3nc(Nc4c(F)cc(F)cc4F)n([C@@H]4CCOC4)c3n2)CC1 (some centres not stated) | 52.2% | 18.6 µM (active) | 20.9 µM (active) |  | inactive |  | 16.6 µM (active) | 
O=C(O)[C@H](Cc1c[nH]c2ccccc12)N1C(=O)c2ccccc2C1=O | -29% | inactive | inactive | inactive |  | inactive | inactive | 
NS(=O)(=O)c1ccc(NC2=CC(=O)c3ccccc3C2=O)cc1 | 4.73% | 5.25 µM (active) | 0.833 µM (active) |  | inactive | inactive | 4.68 µM (active) | 
Cc1c(C(=O)NN2CCCCC2)nn(-c2ccc(Cl)cc2Cl)c1-c1ccc(Cl)cc1 | 8.47% and -3.72% | inactive | 20.9 µM (active) |  | inactive |  |  | 
CC(C)(Cc1ccc2ccccc2c1)NC[C@@H](O)COc1cccc(Cl)c1C#N | 19.8% | 16.6 µM (active) | 16.6 µM (active) | 16.6 µM (active) |  | 10.5 µM (active) | 10.5 µM (active) | 
CC1(CN2CCC(n3c(=O)[nH]c4ccccc43)CC2)OCc2ccccc2-n2cccc21 (configuration not stated) | -25.4% and -3.95% | 16.6 µM (active) | 14.8 µM (active) |  | inactive |  |  | 
CO[C@@H](C(=O)N1Cc2[nH]nc(NC(=O)c3ccc(N4CCN(C)CC4)cc3)c2C1)c1ccccc1 | 20.9% | 1.86 µM (active) | 0.148 µM (active) |  | 0.148 µM (active) |  |  | 
N#Cc1c(NC(=O)c2cccc3ccccc23)sc2c1CCCC2 |  | 0.332 µM (active) | 0.372 µM (active) | 0.372 µM (active) | 0.332 µM (active) | 0.332 µM (active) | 0.296 µM (active) | 13.7 µM (active)
CC(=O)O[C@H]1C[C@@H]2CC[C@H]3[C@H]4C[C@H]([N+]5(C)CCCCC5)[C@@H](OC(C)=O)[C@@]4(C)CC[C@@H]3[C@@]2(C)C[C@H]1[N+]1(C)CCCCC1 | 5.41% | inactive | inactive | inactive | inactive | inactive | inactive | 
O=C(CCCCCCC(=O)Nc1cccnc1)NO | 50.9% | 5.9 µM (active) | 2.35 µM (active) | 4.68 µM (active) | 7.42 µM (active) | 8.33 µM (active) | 3.32 µM (active) | 
